# HT1080-NT tox: kills 2HG-producing HT-1080-NT fibrosarcoma cells; Potency, µM (doses to about 46.1 µM), hits mostly cytotoxic; HT-1080-NT fibrosarcoma viability, CellTiter-Glo ATP luminescence, 48 h; AID 686970; actives 1.6% (n = 360,000);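 also: NT is the 2HG producing partner of a matched IDH1 knockdown line; nearly all actives have a fitted effect of over 55% in size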
#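 Read-out is CellTiter-Glo luminescence after 10 minutes at room temperature, following 48 hours' compound treatment of HT-1080-NT cells (750 cells/well, RPMI, 5% FBS, 37 degrees C).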
# KB-V1 cytotox: kills drug-selected multidrug resistant KB-V1 cells; actives 3.4% (n = 400,000); KB-V1 MDR cells viability, CellTiter-Glo, 72 h; Potency, µM (titrated, usually from 46.1 µM), hits mostly cytotoxic; also: nearly all actives have a fitted effect of over 60% in size
#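 In this primary screen, KB-V1 cells overexpressing P-gp are incubated with library compounds (lowest to highest concentration) for 72 h at 37 degrees C before a luminescent ATP viability read.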
# MCF10A rerep: induces DNA re-replication in MCF 10a normal breast cells. actives 2.9% (n = 350,000). Potency, µM (series often up to 46.1 µM), actives largely listed as activators. MCF 10A DNA re-replication, Hoechst nuclear intensity, 48 h; also: nearly all actives have a fitted effect of over 50% in size
# SW480 rereplic: induces DNA re-replication in SW480 colon adenocarcinoma cells. SW480 DNA re-replication, Hoechst DNA content imaging, 48 h. Potency, µM (titrated, usually from 46.1 µM), usual class: activators. actives 1.8% (n = 340,000). AID 624297; also: nearly all actives have a fitted effect of over 55% in size
#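 Treated cells incubate 48 hr (37 C, 5% CO2), are stained 40 min with Hoechst, and nuclear fluorescence is enumerated; a rise in nuclei with high DNA signal marks re-replication.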
# KB-3-1 tox: kills parental KB-3-1 adenocarcinoma cells; KB-3-1 viability, CellTiter-Glo ATP luminescence, 72 h; Potency, µM (doses to about 46.1 µM), hits mostly cytotoxic; actives 1.4% (n = 400,000); AID 1347075; also: nearly all actives have a fitted effect of over 60% in size
#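 Luminescent ATP read-out (CellTiter-Glo) measures survival of drug-naive KB-3-1 cells after 72 h compound exposure at 37 °C. Titration series was screened from lowest to highest concentration, with DMSO vehicle plates as background controls.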
# HT1080 IDH1KD tx: kills HT-1080 cells with IDH1 knockdown; HT-1080 IDH1 knockdown viability, ATP luminescence, 48 h; Potency, µM (series often up to 46.1 µM), most hits filed as cytotoxic; actives 2% (n = 360,000); AID 686971
#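 HT-1080-IDH1KD cells (IDH1 knocked down), 750/well in RPMI with 5% FBS, treated with compound 48 h at 37 degrees C. Viability by CellTiter-Glo luminescence, normalised to DMSO and no-cell wells; concentration-response curves classed.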
# Hits are given with their value; . = inactive; ? = inconclusive; / = no result shown; [ ] = another dose, or the depositor's remark. A selection: hits, their analogues and other compounds. The true share with any hit is near 7.9%. Calls follow the shape of the dose curve; as a rule, active = well fitted curve in the direction sought with a large enough effect; inconclusive = small, poorly fitted or top-dose-only effect, or another doubt; inactive = no such curve, though single readings can be large; an effect the other way counts as inactive or inconclusive.
SMILES,HT1080-NT tox,KB-V1 cytotox,MCF10A rerep,SW480 rereplic,KB-3-1 tox,HT1080 IDH1KD tx
CC(=O)c1ccc(NC(=O)Cn2cc(S(=O)(=O)Cc3cccc(Cl)c3)c3ccccc32)cc1,/,.,/,/,.,/
COc1ccccc1-c1noc(-c2ccc(N3CCC(C)CC3)c([N+](=O)[O-])c2)n1,/,.,/,/,.,/
CC(C)(C)NC(=O)CN(Cc1cccs1)C(=O)CN1C(=O)C(=O)c2ccccc21,.,.,2.1µM,?,.,.
COc1ccc(OC)c(CCNC(=O)c2csc3c2CCCCC3)c1,/,.,/,/,?,/
CCCN1C(=O)C2(c3ccccc31)c1c(oc3ccccc3c1=O)C(=O)N2CCO (centres undefined),/,.,/,/,.,/
CC1CCCN(S(=O)(=O)c2ccc(C(=O)Nc3nnc(-c4ccco4)o3)cc2)C1 (centres undefined),.,7.3µM,.,?,?,.
CCC(C)n1ncn(-c2ccc(N3CCN(c4ccc(OCC5COC(Cn6cncn6)(c6ccc(Cl)cc6Cl)O5)cc4)CC3)cc2)c1=O (centres undefined),?,?,?,?,.,?
Cc1ccc(C(=O)Nc2ccc(Nc3ccccc3)cc2)cc1C,.,.,.,?,.,?
NNC(=O)CSc1c(-c2ccccc2)c2cc(Cl)ccc2[nH]c1=O,.,.,.,.,.,.
Cc1cccn2c(=O)c3cc(C(=O)NCCN4CCOCC4)c(=N)n(Cc4ccc(F)cc4)c3nc12,.,?,2.31µM,?,16.4µM,?
CC(C)C1CC(CCNCc2ccc(N(C)C)cc2)(c2ccccc2)CCO1 (centres undefined),.,?,?,.,20.6µM,?
CCC(CC)C(C(=O)NCc1ccccc1)N1CCN(c2cccc(C)c2C)CC1 (centres undefined),.,?,/,/,.,.
Cc1nc(-c2ccccc2)sc1-c1n[nH]c(=S)n1C,.,?,.,23µM,.,.
CC(C)OCCCn1c(=O)c2ccccc2n2c(-c3ccc(F)c(F)c3)nnc12,/,.,/,/,.,/
CCNC(=O)CSc1nc2ccccc2c(=O)n1-c1cc(OC)ccc1OC,.,18µM,.,.,.,.
CCOc1ccc(-n2nc3ccc(NC(=O)COc4ccccc4C)cc3n2)cc1,/,.,/,/,.,/
COc1ccc(-c2noc(CNS(=O)(=O)c3ccc(Br)cc3)n2)cc1OC,/,.,/,/,.,/
Cc1cc(C)c(C)c(OCCCCn2cnc3ccccc3c2=O)c1,.,23µM,?,.,.,?
CCc1nc(SCC(=O)Nc2ccc(NC(C)=O)cc2)n[nH]1,/,.,/,/,.,/
CC(C)(C)C1CCc2onc(C(=O)Nc3sc4c(c3C#N)CCCC4)c2C1 (centres undefined),/,.,/,/,.,/
Cc1ccc(C)c(S(=O)(=O)N2CCCOC2CNC(=O)C(=O)NCc2ccco2)c1 (centres undefined),.,23µM,.,.,?,.
COc1cccc2c1ncc1c(-c3ccc(C)cc3)nn(-c3ccc(F)cc3)c12,/,.,/,/,.,/
COc1ccc(C2CCCN2CC(O)COc2ccccc2C(C)C)cc1 (centres undefined),21µM,?,?,?,.,21µM
CCc1nc(N)nc(N)c1-c1ccc(Cl)c([N+](=O)[O-])c1,?,.,.,.,0.65µM,0.18µM
COc1cccc(CNC(=O)C(NS(=O)(=O)c2ccc3c(c2)oc(=O)n3C)C(C)C)c1 (centres undefined),/,.,/,/,.,/
SMILES,HT1080-NT tox,KB-V1 cytotox,MCF10A rerep,SW480 rereplic,KB-3-1 tox,HT1080 IDH1KD tx
COc1cc(/C=C2\NC(=O)NC2=O)cc(Br)c1OC,.,5.8µM,.,.,?,.
Cc1ccsc1C(=O)N1CCCC(CCC(=O)N2CCN(c3ccccn3)CC2)C1 (centres undefined),.,?,6.5µM,.,.,.
CCn1cc(C(=O)NCc2ccccc2OC)c(=O)c2cc(S(=O)(=O)N3CCCCC3)ccc21,/,?,/,/,.,/
CCOC(=O)/C(C#N)=C/Nc1ccsc1C(=O)OC,.,.,.,.,.,.
COc1ccc(NC(=O)N(Cc2cc3cc(C)ccc3[nH]c2=O)CC2CCCO2)cc1 (centres undefined),.,.,?,?,.,.
CCc1ccc2nc(N(CCCN(C)C)C(=O)c3ccc(S(=O)(=O)N(C)C4CCCCC4)cc3)sc2c1,?,.,18.4µM,?,?,23.1µM
COc1ccc(OC)c(C(=O)c2coc3ccc(O)cc23)c1,?,10µM,?,?,?,?

# Assay outcomes deposited in PubChem by National Center for Advancing Translational Sciences (NCATS).
